Bioassay records deposited in PubChem by several laboratories.
An excerpt weighted towards active compounds, which were near 4.7% of everything screened.
PfHsp90 yeast 2 = reduces growth (ATP signal) of yeast expressing P. falciparum Hsp90. S. cerevisiae expressing PfHsp90, BacTiter-Glo ATP, 48 h; yeast lacking PDR1 and PDR3 efflux regulators. inhibition, % at 9.4 µM. 0.32% of 310,000 active. AID 504621;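 active means every replicate shows inhibition above about 80%, whatever the replicate mean, limit read from the data; inconclusive means mean inhibition reaches the set limit but some replicate falls short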;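 further: 0% = DMSO neutral controls and 100% = 20 µM radicicol positive controls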
tim23-1 inh = growth inhibitors of tim23-1 mutant yeast; S. cerevisiae tim23-1 growth, BacTiter-Glo luminescence, 24 h; 1.3% of 330,000 active; inhibition, % at 20 µM; AID 463212;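 active means growth inhibition of the mutant yeast at or above 50%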;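 further: temperature-sensitive mutant grown at 25 °C; plate controls were DMSO-treated mutant yeast for no effect and medium wells lacking yeast for full effect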
EBI2 antag = blocks human EBI2 receptor beta-arrestin signaling | P32249 | EBI2 beta-arrestin recruitment, luminescence, 7a,25-OHC stimulated | inhibition, % at 5 µM | 0.81% of 360,000 active | AID 651636; in the data active means inhibition above about 38%;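 further: enzyme fragment complementation signal reports receptor beta-arrestin coupling in cells; 0% = agonist plus DMSO wells and 100% = wells without agonist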
Target sequence (P32249 whole entry, looked up, the tested form may be a part): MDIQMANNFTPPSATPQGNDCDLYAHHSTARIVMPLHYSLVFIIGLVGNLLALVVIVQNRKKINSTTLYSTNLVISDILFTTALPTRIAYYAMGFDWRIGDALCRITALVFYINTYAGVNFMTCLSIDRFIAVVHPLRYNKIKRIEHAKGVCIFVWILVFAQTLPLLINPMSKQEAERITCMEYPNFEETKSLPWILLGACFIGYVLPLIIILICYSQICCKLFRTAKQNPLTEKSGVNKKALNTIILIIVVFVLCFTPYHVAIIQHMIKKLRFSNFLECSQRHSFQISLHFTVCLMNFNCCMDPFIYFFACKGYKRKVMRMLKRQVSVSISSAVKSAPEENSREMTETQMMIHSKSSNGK
TIM10 inh = growth inhibitors of TIM10 yeast strain. S. cerevisiae TIM10 strain growth, BacTiter-Glo luminescence, 24 h. inhibition, % at 10 µM. 1.4% of 330,000 active. AID 463195;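 active means inhibition of 40% or more at the single tested concentration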;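 further: wild-type TIM10 isogenic control strain grown at permissive 25 °C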
tim10-1 inh = growth inhibitors of tim10-1 mutant yeast; S. cerevisiae tim10-1 ts strain growth, BacTiter-Glo, 24 h; inhibition, % at 20 µM; 2.2% of 330,000 active;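 active means inhibition of at least 40%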;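 further: mutant grown at 25 °C; 0% = DMSO wells with yeast and 100% = wells holding no yeast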
SKKanGAS inh = SKKanGAS growth inhibition; S. pyogenes SKKanGAS, kanamycin growth, BacTiter-Glo, 6 h; 1.3% of 300,000 active; inhibition, % at 7.5 µM; AID 1662;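 active means mean replicate score, as percent of positive control median, at least 50; inconclusive means mean below 50 but one replicate at or above 50; inactive means mean and every replicate below 50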;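 further: strain carries kanamycin resistance gene driven by streptokinase promoter and grows in 40 µg/ml kanamycin; loss of luminescence reflects streptokinase promoter inhibition or plain growth inhibition; 0% = median of DMSO wells and 100% = positive control at its reference dose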
EBI2 conf = confirmation of human EBI2 receptor antagonists. shares compounds with EBI2 antag. EBI2 beta-arrestin luminescence, 7a,25-OHC antagonism. inhibition, % at 5 µM. 29% of 2,400 active;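 active means inhibition of at least 50%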
EBI2 ag = counter-screen for EBI2 antagonists: EBI2 agonist activity; activation, % at 5 µM; shares compounds with EBI2 antag; AID 652000; EBI2-expressing cells, agonist mode, luminescence, 60 min; 0% vehicle, 100% 7α,25-dihydroxycholesterol control; 2,400 tested, under 10 active;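 active means activation of at least 50%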
bGal cs = inhibits E. coli beta-galactosidase, counter-screen for EBI2 antagonists; shares compounds with EBI2 antag; purified beta-galactosidase, luminescent Galacton Star, 15 min; inhibition, % at 5 µM; 1% of 2,400 active;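 active means replicate-average signal at least 3 plate SD below neutral wells, shown as high inhibition, flagging enzyme-inhibiting false positives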;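 further: 0% = DMSO wells with enzyme and 100% = wells lacking enzyme; higher means stronger loss of beta-gal luminescence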
* marks the source's active call; other numbers are inactive results; ? = inconclusive; · = not tested or not shown.

SMILES	PfHsp90 yeast 2	tim23-1 inh	EBI2 antag	TIM10 inh	tim10-1 inh	SKKanGAS inh	EBI2 conf	EBI2 ag	bGal cs
CC(C)CCNC(=O)/C=C/c1ccc(Br)cc1	10	37	47*	28	30	5	50	-1	-22
O=[N+]([O-])c1nn(-c2ccc3c(c2)OCCO3)n(O)c1=Nc1ccc(Cl)cc1	35	44	7	20	24	17	·	·	·
COc1cc2ccccc2cc1C(=O)N1CCN(C(C)=O)CC1	-1	-3	66*	-1	-2	-1	52*	0	-13
COc1ccc(NC(=O)c2cc([N+](=O)[O-])ccc2N2CCCC2)cc1S(N)(=O)=O	19	7	-2	3	0	·	·	·	·
CCCCOC(=O)C(C#N)c1nc2ccccc2nc1N1CCN(Cc2ccc3c(c2)OCO3)CC1 (stereo not drawn)	-6	40	46*	19	28	·	18	-2	-3
COc1ccc(N2CCN(C(=O)c3cc(=O)c4cc(C)ccc4o3)CC2)cc1	-4	27	92*	16	15	6	82*	1	-1
CN1CCN(C(=S)NC(=O)c2ccc(S(=O)(=O)N3CCOCC3)cc2)CC1	-27	9	-11	3	-14	2	·	·	·
COc1ccc(C(=O)c2ccc(N3CCN(C(=O)c4ccc(F)cc4)CC3)c(F)c2)cc1Br	-19	11	65*	11	15	21	22	1	5
Cc1cc(C=O)sc1[B-](F)(F)F	-7	·	-6	·	·	·	·	·	·
Cc1ccc(C(=O)OC(C)C(=O)c2cc(C)c(C)cc2C)o1 (stereo not drawn)	-101	11	7	-17	5	16	·	·	·
CC(C)Cc1nc2sc3c(NCc4ccco4)ncnc3c2c2c1COC(C)(C)C2	-3	17	47*	15	33	11	42	0	4
O=C(CSc1ccc(Br)cc1)Nc1ccccc1N1CCOCC1	-30	24	43*	-3	22	0	42	1	6
COc1cc(C2OC(=O)C3C(c4ccc(OC(C)=O)c(OC)c4)OC(=O)C23)ccc1OC(C)=O (stereo not drawn)	7	10	62*	7	11	-16	-3	-1	-10
C#CC(=O)N(c1ccc(OC)cc1OC)C(C(=O)NC1CCCC1)c1cccs1 (stereo not drawn)	5	24	40	14	26	-14	·	·	·
COc1cccc(/C=N/NC(=S)NC2CC3CCC2C3)c1OC (stereo not drawn)	-9	4	33	17	-12	3	·	·	·
NS(=O)(=O)c1ccc(N/N=C/c2cn(-c3ccccc3)nc2-c2cccs2)cc1	18	43	41*	30	30	10	30	1	6
O=C(c1cc2cc(F)ccc2[nH]1)N1CCN(C(=O)c2ccco2)CC1	6	-1	67*	20	-13	18	37	-1	4
COc1ccc(S(=O)(=O)N2CCN(C(=O)c3cc(-c4ccc(C)cc4)n[nH]3)CC2)cc1	·	18	74*	12	18	-2	49	2	3
Cc1ccc(-n2nnnc2-c2ccccc2Br)cc1	·	11	38*	-20	6	-10	45	-2	-17
CN(Cc1ccccc1)C(=O)CC(=O)N(C)Cc1ccccc1	-10	5	-4	-8	13	-6	·	·	·
Cc1ccc(S(=O)(=O)Nc2ccc3c4c(cccc24)CC3)c(C)c1	-25	-1	2	0	4	44	·	·	·
CC(C)(C)N1CCC1CN (stereo not drawn)	46	-1	-4	-22	0	·	·	·	·
O=C(COc1ccccc1C(=O)O)Nc1ccc(SC(F)F)cc1	-15	7	16	1	7	13	·	·	·
CCC1OC(=O)C(C)C(OC2C[C@@](C)(OC)C(O)C(C)O2)C(C)C(O[C@@H]2OC(C)CC(N(C)C)C2O)[C@](C)(O)CC(C)C(=NOCOCCOC)C(C)C(O)[C@]1(C)O (stereo partly drawn)	4	8	1	3	1	·	·	·	·
O=C(/C=C/c1ccc([N+](=O)[O-])cc1)N1CCN(S(=O)(=O)c2cccs2)CC1	1	3	93*	4	3	6	63*	1	3
SMILES	PfHsp90 yeast 2	tim23-1 inh	EBI2 antag	TIM10 inh	tim10-1 inh	SKKanGAS inh	EBI2 conf	EBI2 ag	bGal cs
Cn1cc(/C=C2\SC(=O)N(c3ccccc3)C2=O)c2ccccc21	7	14	14	-2	34	-8	·	·	·
Cc1ccc(-n2c(-c3ccccc3)c[n+]3c2CCC3)cc1	0	4	-3	-1	-9	-2	·	·	·
COc1ccccc1N1CCN(C(=O)c2cc3cc(Cl)ccc3[nH]2)CC1	-16	26	89*	24	26	27	73*	0	-10
CCc1ccc(CN(C)C(=O)c2cc(=O)c3ccccc3o2)cc1	16	19	86*	-4	22	-21	65*	0	-11
Cc1ccc(C(=O)N2CCN(Cc3nc4sc5c(c4c(=O)[nH]3)CCCC5)CC2)cc1	-15	25	44*	14	3	7	12	-1	-13
O=C(Cn1cnc2cc([N+](=O)[O-])ccc2c1=O)NCc1ccccc1	·	27	-13	25	0	-3	·	·	·
COc1ccc(N(CC(=O)NCCSCc2ccc(Cl)cc2)S(C)(=O)=O)cc1Cl	-8	27	46*	-8	3	16	33	0	8
O=C(Nc1ccccc1-c1ccccc1)c1ccc(Cl)c([N+](=O)[O-])c1	5	16	53*	-3	17	-3	38	0	-1
Cc1sc2ncnc(SCC(=O)c3ccc4c(c3)OCCO4)c2c1-c1ccccc1	-8	13	4	-5	0	14	·	·	·
O=C1Nc2ccccc2N(O)N1c1cc(-c2ccc(Cl)cc2)[nH]n1	-20	6	0	2	6	5	·	·	·
CN1CCN(C(=O)CSc2ccc(Cl)cc2)CC1	15	26	47*	-2	2	0	20	-1	-19
CC(=O)c1ccc(S(=O)(=O)N2CCN(C(=O)CSc3ccc(C)c(C)c3)CC2)cc1	-13	8	70*	5	19	-16	31	-1	-10
Cc1ccc(S(=O)(=O)N2CCN(C(=O)c3ccc(-n4cncn4)c([N+](=O)[O-])c3)CC2)c(C)c1	·	·	64*	·	·	·	23	0	-13
CCC/C(=C1/c2ccccc2C(=O)N1c1ccccc1)c1ccc2[nH]ccc2c1	22	6	-4	13	10	·	·	·	·
CCC1C(=O)Nc2nc(-c3ccccc3)c(-c3ccccc3)n2N=C1C (stereo not drawn)	-42	33	2	25	28	14	·	·	·
O=C1C=C(c2ccc3ccccc3c2)C[C@@H](c2ccc(Cl)cc2)C1	1	0	74*	9	-7	·	70*	-1	-5
Cc1ccc(SCC(=O)N2CCN(S(=O)(=O)c3cccs3)CC2)cc1	2	14	76*	-1	6	·	49	-1	-8
COc1ccc(CCC(=O)N2CCN(C(=O)c3ccccc3)CC2)cc1	15	-2	55*	7	18	-5	40	2	-1
